Data: PubChem BioAssay
Calls of active or inactive are those of the source.

molecular target: NADPH oxidase 4 (Homo sapiens) (UniProt Q9NPH5); assay: NOX4-dependent H2O2 signal modulators, primary screen, NOX inhibitor project, cell-based, HEK293-NOX4, tetracycline-induced, Amplex Red fluorescence (AID 1160); settings: 45 min, higher = more signal, called active from +8 up or from −8 down
Sequence (Q9NPH5 whole entry, looked up): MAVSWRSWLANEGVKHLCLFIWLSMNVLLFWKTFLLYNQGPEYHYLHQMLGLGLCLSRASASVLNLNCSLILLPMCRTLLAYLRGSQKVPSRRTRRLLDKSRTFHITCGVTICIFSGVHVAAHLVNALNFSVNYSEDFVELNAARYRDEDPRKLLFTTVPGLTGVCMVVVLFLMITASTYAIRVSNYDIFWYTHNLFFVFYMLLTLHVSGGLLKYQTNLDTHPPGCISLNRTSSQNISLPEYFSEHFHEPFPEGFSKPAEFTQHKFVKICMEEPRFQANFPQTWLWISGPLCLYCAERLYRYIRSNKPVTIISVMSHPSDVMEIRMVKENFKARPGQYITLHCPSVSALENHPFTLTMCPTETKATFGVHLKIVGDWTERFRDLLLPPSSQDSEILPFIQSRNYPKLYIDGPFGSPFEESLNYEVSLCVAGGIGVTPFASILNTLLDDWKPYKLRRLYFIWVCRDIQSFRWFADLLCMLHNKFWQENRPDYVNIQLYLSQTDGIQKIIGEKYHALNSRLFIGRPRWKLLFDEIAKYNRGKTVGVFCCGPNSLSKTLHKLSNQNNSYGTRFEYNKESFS

z-score, inactive:
COc1cc(Cc2cc3c(c(-c4ccccc4)n2)[Si](C(C)C)(C(C)C)OC3)cc(OC)c1OC 0.424
COCCOC(=O)N1C(=O)[C@@]2(c3cc(C#CCC(C(=O)OC)C(=O)OC)ccc31)[C@H](C(N)=O)[C@H]1C(=O)O[C@H](c3ccccc3)[C@H](c3ccccc3)N1[C@@H]2c1ccccc1OCCO 0.826
C[C@@]1([C@@H](NS(=O)(=O)c2cccc3cccnc23)c2ccc(-c3ccccc3)cc2)C[C@H]1C1CCCCC1 -0.61
C=C(C(=O)CC[C@@H](OC(=O)c1ccccc1-c1ccccc1C(=O)O)c1ccc(CO)o1)C(C)C -0.593
CCOC(=O)C1=CCC(c2cccn2C(=O)OC(C)(C)C)N(S(=O)(=O)c2ccc(C)cc2)C1 (stereo not given) 0.754
O=C1N(Cc2ccccc2)c2ccccc2C[C@@]12N=C(c1ccc(OCCCO)cc1)O[C@H]2c1ccccc1 0.112
Cc1ccc(S[C@]2(C(=O)NC3CC3)CC(=O)N(C3Cc4ccccc4C3)[C@@H]2c2ccc(CO)cc2I)cc1 -2.66
CCc1cccc(NC(=O)O[C@H]2[C@H](OC(=O)Nc3ccccc3-c3ccccc3)[C@H](OC(=O)Nc3ccccc3-c3ccccc3)[C@@H](OC)O[C@@H]2CO)c1 -0.477
CC(C)C[C@H]1NC(=O)CNC(=O)[C@@]23C(=O)N[C@@H](Cc4ccccc4)C2[C@H](C)[C@@]2(C)O[C@H]2C3/C=C/C/C=C\CNC1=O (stereo not given in full) 1.21
C=C(/C=C\CNS(=O)(=O)c1ccc(C)cc1)[C@H](O)[C@H]1CCCN1S(=O)(=O)c1ccccc1[N+](=O)[O-] -2.04
